# Targets with a hit are over-represented here; the source holds about 8,800 in all. About 0.5% of all pairs of compound and target were hits. Values without a mark were called inactive.
# Key:
# Experiment in all cases: log2 fold change, soluble protein after heating vs DMSO (PISA); higher = thermal stabilisation; K562 lysate, 10 uM; active = over 0.2 and 3.5 SD of the protein, either way, in both replicates (recomputed)
# erlotinib = compound: C#Cc1cccc(Nc2ncnc3cc(OCCOC)c(OCCOC)cc23)c1 [erlotinib]
# Method in brief: (§1)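 Quantification was by TMTpro 16plex LC-MS/MS with equalised channel sums, applied to the supernatant after 21,000xg for 90 min. Samples were crude K562 extract at 1 mg/mL protein in PBS pH 7.4 with 1 mM MgCl2, treated with 10 μM compound for 30 min, heated for 3 min across 48°C-58°C, pooled and brought to 0.5% NP-40 at 4°C. Values are log-two fold changes in thermal stability relative to solvent controls, from duplicates.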
# [1] = compound: C/C(=N\NC(=O)C1=CC(=CC=C1)S(=O)(=O)N2CCOCC2)/C3=C(C=CC(=C3)Cl)O
# Method in brief: as §1
# [2] = compound: C1=CC(=CC=C1C2=NC3=C(N2)C=C(C=C3)C(=O)N)OC4=CC=C(C=C4)Cl
# Method in brief: as §1
# [3] = compound: C1=CC2=C(C=CC(=C2)/C=C\3/C(=O)NC(=NCC4=CC=CS4)S3)N=C1
# Method in brief: as §1
# [4] = compound: C1=CC2=NC=CN=C2C=C1/C=C/3\C(=O)NC(=O)S3
# Method in brief: as §1
# [5] = compound: C1=CC=C(C=C1)C2=NC(=C(N2)C3=CC=NC=C3)C4=CC(=C(C=C4)Cl)O
# Method in brief: as §1
# [6] = compound: C1=CC=C2C(=C1)C3=NNC4=CC=CC(=C43)C2=O
# Method in brief: as §1
# [7] = compound: C1CCN(C1)C(=O)NC2=CC=CC(=C2)NC3=NC=C(C(=N3)NCCC4=CN=CN4)Br
# Method in brief: as §1
# [8] = compound: C1CN(CCC1(CC2=CC=C(C=C2)Cl)N)C3=NC=NC4=C3C=CN4
# Method in brief: as §1
# IRAK-1-4 Inhibitor I = compound: C1COCCN1CCN2C3=CC=CC=C3N=C2NC(=O)C4=CC(=CC=C4)[N+](=O)[O-] [IRAK-1-4 Inhibitor I]
# Method in brief: as §1
# ibrutinib = compound: C=CC(=O)N1CCC[C@@H](n2nc(-c3ccc(Oc4ccccc4)cc3)c3c(N)ncnc32)C1 [ibrutinib]
# Method in brief: as §1
# [9] = compound: CC(=O)c1cnc2ccc(-c3cc(Cl)c(O)c(Cl)c3)nc2c1N[C@H]1CC[C@H](CN(C)C)CC1
# Method in brief: as §1
# ralimetinib = compound: CC(C)(C)Cn1c(N)nc2ccc(-c3[nH]c(C(C)(C)C)nc3-c3ccc(F)cc3)nc21 [ralimetinib]
# Method in brief: as §1
# [10] = compound: CC(C)(O)CC(=O)NCCn1ccc2ncnc(Nc3ccc(Oc4cccc(C(F)(F)F)c4)c(Cl)c3)c21
# Method in brief: as §1
# [11] = compound: CC(C)C1=C2N=C(C=C(N2N=C1)NCC3=CC=CC=C3)NCCCCCCN
# Method in brief: as §1
# [12] = compound: CC1=C(C(CC(=O)N1)C2=CC=C(C=C2)C(F)(F)F)C(=O)NC3=C(C=C4C(=C3)C=NN4)F
# Method in brief: as §1
# [13] = compound: CC1=C(C2=C(C=C1)C(=O)C3=CC=CC=C3N2CCCN)C
# Method in brief: as §1
# [14] = compound: CC1=C(C=C(C=C1)NC(=O)C2=CC(=CC=C2)C(C)(C)C#N)NC3=CC4=C(C=C3)N=CN(C4=O)C
# Method in brief: as §1
# [15] = compound: CC1=C(C=C(C=C1)NC(=O)C2=CC(=CC=C2)N(C)C)NC(=O)C3=CC=C(C=C3)O
# Method in brief: as §1
# [16] = compound: CC1=CC=C(C=C1)SC2=C3C=C(SC3=CN=C2)C(=O)N
# Method in brief: as §1
# Sequence of UniProt Q01968 (Q01968 whole entry, looked up): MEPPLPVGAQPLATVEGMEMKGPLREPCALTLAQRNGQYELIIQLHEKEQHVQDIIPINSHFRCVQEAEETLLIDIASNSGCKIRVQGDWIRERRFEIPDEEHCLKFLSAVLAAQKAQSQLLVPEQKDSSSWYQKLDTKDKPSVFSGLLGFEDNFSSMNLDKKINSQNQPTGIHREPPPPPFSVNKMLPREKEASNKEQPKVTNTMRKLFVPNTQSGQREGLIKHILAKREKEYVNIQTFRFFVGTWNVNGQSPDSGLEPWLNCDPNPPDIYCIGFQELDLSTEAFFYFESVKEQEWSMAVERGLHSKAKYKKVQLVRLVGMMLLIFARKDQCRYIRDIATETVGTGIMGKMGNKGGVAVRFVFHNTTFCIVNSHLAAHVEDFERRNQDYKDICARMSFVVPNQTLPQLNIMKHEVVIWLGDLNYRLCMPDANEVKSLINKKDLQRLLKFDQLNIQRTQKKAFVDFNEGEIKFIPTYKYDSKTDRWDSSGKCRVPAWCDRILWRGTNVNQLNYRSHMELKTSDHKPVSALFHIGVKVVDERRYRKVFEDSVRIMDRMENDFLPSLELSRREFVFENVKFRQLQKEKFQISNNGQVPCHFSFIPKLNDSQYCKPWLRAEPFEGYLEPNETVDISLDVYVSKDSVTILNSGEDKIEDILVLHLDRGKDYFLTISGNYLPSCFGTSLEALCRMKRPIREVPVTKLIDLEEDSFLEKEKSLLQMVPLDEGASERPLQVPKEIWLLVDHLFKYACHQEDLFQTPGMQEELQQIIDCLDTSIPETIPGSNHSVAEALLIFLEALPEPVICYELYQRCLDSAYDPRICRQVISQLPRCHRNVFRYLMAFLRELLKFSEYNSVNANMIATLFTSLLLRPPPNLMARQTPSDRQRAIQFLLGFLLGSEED
# Sequence of UniProt Q8NE18 (Q8NE18 whole entry, looked up): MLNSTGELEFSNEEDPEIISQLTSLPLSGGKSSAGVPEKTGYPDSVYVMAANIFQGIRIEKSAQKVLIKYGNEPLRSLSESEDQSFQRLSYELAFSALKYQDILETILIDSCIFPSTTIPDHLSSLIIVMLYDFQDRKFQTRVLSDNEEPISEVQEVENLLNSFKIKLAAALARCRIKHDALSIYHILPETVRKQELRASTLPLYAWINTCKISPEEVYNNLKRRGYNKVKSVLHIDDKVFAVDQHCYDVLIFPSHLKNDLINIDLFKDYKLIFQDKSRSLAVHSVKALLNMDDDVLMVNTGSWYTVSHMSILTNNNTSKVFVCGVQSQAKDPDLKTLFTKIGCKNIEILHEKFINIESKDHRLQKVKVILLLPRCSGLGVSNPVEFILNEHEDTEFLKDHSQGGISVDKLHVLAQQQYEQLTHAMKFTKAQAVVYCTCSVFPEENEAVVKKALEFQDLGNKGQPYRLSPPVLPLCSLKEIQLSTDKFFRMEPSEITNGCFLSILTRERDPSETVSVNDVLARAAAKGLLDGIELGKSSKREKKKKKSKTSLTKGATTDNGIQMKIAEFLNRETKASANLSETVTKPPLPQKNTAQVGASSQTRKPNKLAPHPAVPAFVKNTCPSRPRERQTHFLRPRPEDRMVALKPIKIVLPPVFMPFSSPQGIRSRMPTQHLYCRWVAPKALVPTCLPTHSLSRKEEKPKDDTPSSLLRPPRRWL
# Sequence of UniProt Q0ZGT2 (Q0ZGT2 whole entry, looked up): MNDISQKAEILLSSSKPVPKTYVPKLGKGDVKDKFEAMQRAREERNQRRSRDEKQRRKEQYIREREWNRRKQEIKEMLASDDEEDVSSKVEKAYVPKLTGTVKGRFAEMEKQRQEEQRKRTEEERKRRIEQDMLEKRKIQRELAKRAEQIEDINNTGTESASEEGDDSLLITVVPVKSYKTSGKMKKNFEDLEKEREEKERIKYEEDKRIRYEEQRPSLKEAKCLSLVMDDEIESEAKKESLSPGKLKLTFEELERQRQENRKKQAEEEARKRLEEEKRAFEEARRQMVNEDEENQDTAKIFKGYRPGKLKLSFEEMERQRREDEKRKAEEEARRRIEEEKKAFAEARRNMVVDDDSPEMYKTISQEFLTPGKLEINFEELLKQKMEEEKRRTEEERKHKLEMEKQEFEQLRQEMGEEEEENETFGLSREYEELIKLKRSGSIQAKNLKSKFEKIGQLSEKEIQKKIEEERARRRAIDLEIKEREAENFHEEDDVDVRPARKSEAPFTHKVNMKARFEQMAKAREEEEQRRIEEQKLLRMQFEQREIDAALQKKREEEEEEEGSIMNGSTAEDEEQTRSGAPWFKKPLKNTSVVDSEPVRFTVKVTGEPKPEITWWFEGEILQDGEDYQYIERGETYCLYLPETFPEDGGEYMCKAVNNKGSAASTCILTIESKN
# Sequence of UniProt Q9BZ23 (Q9BZ23 whole entry, looked up): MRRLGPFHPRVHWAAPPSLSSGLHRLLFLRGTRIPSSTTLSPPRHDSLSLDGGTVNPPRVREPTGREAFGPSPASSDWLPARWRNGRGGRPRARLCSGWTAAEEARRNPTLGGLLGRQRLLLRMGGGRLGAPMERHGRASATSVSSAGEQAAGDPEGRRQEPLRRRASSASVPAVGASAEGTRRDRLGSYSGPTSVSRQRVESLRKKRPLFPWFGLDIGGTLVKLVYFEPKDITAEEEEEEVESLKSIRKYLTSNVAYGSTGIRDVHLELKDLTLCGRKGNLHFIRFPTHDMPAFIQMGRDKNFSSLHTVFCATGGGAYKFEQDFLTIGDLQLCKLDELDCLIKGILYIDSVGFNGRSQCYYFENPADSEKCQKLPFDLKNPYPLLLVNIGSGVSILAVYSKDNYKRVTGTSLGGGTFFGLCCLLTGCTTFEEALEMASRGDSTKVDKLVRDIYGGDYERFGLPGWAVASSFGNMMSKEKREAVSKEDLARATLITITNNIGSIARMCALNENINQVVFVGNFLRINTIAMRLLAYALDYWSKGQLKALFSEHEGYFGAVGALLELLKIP
# Sequence of UniProt P49116 (P49116 whole entry, looked up): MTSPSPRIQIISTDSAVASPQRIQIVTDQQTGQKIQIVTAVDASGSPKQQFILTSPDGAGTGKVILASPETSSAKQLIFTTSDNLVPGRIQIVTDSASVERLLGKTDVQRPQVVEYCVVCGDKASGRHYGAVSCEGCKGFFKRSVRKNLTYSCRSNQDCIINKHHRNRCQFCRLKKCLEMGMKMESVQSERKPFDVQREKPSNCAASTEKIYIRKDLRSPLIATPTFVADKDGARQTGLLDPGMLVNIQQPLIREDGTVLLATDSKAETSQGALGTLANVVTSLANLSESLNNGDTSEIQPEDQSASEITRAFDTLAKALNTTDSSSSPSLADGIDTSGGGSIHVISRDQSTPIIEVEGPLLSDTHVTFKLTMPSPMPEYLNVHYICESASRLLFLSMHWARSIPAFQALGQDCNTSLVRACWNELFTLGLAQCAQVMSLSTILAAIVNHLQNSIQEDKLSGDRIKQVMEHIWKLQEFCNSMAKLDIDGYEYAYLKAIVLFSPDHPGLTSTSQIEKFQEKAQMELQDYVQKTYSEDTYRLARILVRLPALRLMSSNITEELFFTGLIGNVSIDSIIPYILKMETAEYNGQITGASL
# Sequence of UniProt Q9Y5A7 (Q9Y5A7 whole entry, looked up): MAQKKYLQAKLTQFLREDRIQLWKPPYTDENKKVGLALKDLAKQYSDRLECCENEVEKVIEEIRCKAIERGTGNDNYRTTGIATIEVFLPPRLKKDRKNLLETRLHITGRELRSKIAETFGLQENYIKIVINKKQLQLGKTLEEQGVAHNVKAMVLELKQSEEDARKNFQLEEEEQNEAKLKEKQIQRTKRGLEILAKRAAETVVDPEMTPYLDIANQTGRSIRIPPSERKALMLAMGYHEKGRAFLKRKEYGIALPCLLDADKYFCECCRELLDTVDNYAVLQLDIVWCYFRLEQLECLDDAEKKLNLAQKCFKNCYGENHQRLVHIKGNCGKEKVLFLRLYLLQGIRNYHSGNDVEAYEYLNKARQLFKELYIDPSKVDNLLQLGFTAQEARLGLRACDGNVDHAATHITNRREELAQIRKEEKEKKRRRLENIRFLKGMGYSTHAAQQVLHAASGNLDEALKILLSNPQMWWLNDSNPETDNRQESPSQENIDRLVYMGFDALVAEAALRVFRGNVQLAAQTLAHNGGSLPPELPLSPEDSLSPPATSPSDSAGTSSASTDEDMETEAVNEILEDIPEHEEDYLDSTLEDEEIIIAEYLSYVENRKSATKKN
# Sequence of UniProt Q9UK39 (Q9UK39 whole entry, looked up): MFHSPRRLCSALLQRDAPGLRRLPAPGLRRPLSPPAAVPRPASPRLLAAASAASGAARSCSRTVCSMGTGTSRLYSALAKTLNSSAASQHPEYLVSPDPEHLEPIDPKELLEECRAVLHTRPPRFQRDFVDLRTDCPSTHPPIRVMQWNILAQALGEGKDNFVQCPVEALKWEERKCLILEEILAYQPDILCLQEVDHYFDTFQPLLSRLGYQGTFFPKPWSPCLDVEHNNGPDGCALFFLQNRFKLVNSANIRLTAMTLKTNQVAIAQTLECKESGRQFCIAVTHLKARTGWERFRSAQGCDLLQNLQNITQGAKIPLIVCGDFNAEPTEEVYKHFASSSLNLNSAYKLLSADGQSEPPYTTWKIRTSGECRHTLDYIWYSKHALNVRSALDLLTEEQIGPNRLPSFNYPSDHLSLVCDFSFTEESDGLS
# Sequence of UniProt Q5JRK9 (Q5JRK9 whole entry, looked up): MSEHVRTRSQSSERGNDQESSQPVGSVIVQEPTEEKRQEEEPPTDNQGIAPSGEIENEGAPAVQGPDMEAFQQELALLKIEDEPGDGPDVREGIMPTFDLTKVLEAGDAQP
# Sequence of UniProt Q9UDX5 (Q9UDX5 whole entry, looked up): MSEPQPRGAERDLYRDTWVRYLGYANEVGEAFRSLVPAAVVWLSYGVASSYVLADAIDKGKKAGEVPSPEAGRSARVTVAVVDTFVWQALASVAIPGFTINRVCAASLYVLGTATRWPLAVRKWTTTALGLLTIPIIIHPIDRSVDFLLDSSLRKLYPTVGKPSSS
# Sequence of UniProt Q9BSD7 (Q9BSD7 whole entry, looked up): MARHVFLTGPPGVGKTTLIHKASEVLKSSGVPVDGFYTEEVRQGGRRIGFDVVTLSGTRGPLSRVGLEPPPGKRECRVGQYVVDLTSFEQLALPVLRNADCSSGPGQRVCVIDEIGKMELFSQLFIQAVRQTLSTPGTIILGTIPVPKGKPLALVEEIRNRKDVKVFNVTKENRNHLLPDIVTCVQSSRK
Target,log2 fold change (erlotinib),log2 fold change [1],log2 fold change [2],log2 fold change [3],log2 fold change [4],log2 fold change [5],log2 fold change [6],log2 fold change [7],log2 fold change [8],log2 fold change (IRAK-1-4 Inhibitor I),log2 fold change (ibrutinib),log2 fold change [9],log2 fold change (ralimetinib),log2 fold change [10],log2 fold change [11],log2 fold change [12],log2 fold change [13],log2 fold change [14],log2 fold change [15],log2 fold change [16]
MRPL51 (UniProt Q4U2R6),-0.067,-0.05,-0.027,0.08,-0.036,-0.039,0.036,-0.006,-0.09,0.001,0.02,-0.005,0.048,0.011,-0.038,0.066,0.006,-0.062,0.051,0.017
PAN2 isoform 2 (UniProt Q504Q3),0,-0.007,-0.015,-0.005,0.052,0.03,0,-0.017,-0.031,0.006,-0.141,0.036,0.022,-0.022,-0.025,0.022,0.015,0.012,-0.038,0.027
NMRAL1 (UniProt Q9HBL8),0.008,0.012,-0.111,-0.011,-0.037,-0.054,0.141,0.024,0.001,-0.02,0.122,0.021,0.06,0.012,-0.03,0.047,-0.048,-0.01,-0.016,0
NEBL isoform 2 (UniProt O76041),0,0.081,0.045,0.012,0.016,0.015,0.003,-0.007,-0.006,-0.005,-0.04,0.015,-0.038,0.027,0.027,-0.012,-0.028,0,0.011,-0.013
NUB1 (UniProt Q9Y5A7),0.049,0.055,-0.003,-0.015,0.002,0.054,0.023,-0.022,-0.023,-0.02,-0.001,0.022,-0.003,0.018,-0.027,0.014,-0.009,-0.028,0.008,0.02
NEXN (UniProt Q0ZGT2),0.091,-0.011,-0.019,-0.067,-0.154,-0.144,-0.049,-0.255,0.28,-0.133,0.173,-0.008,0.257,0.057,0.066,-0.012,-0.065,,0.101,-0.017
OCRL (UniProt Q01968),-0.057,-0.031,0.04,0.085,-0.012,0.054,-0.1,0.02,0.055,0.068,0.051,-0.038,-0.016,0.016,0.044,0.013,0.036,0.022,-0.002,0.033
MTFP1 (UniProt Q9UDX5),-0.006,0.092,0.035,0.041,-0.043,-0.003,0.081,-0.044,0.044,-0.058,0.097,-0.065,-0.017,0.079,-0.058,0.018,0.009,-0.011,-0.048,-0.001
NCOR1 (UniProt O75376),0.011,-0.05,0.081,0.004,-0.014,-0.041,-0.001,0.009,0.019,0.022,0.002,0.015,0.021,-0.033,0.014,0.026,-0.026,0,-0.006,-0.005
NTPCR (UniProt Q9BSD7),0.015,-0.263,-0.007,0.065,0.031,0.018,-0.045,0.025,0.046,-0.011,-0.004,0.002,0.014,0,0.022,0.018,0.014,-0.002,0.066,-0.001
NR2C2 isoform 2 (UniProt P49116),0.006,0.135,-0.014,0.134,-0.012,0.064,-0.035,0.061,-0.041,-0.019,0.069,-0.081,0.014,0,-0.03,,-0.064,0.044,-0.019,-0.086
PAGE4 (UniProt O60829),-0.423,,0.098,,0.034,0.015,,-0.068,-0.095,-0.034,0.056,-0.029,0.028,-0.077,0.072,,-0.014,0.04,0.078,0.004
PARD3B (UniProt Q8TEW8),0.025,,-0.084,,,,,,,,,,,,0.091,,0.071,,,
NUB1 (UniProt H7C5N1),,,,,,0.163,,,,0.183,,,0.133,-0.146,,,,,-0.131,
NFATC4 isoform 2 (UniProt Q14934),,-0.627 (active),,-0.132,-0.064,,-0.224,-0.07,-0.012,,-0.053,-0.075,,,,-0.067,-0.057,0.125,,-0.063
NR3C1 isoform 3 (UniProt P04150),0.061,-0.019,-0.058,-0.075,0.09,0.044,,0.047,-0.064,-0.059,-0.168,-0.019,-0.076,0.04,0.008,-0.031,0.104,0.024,-0.033,0.055
PAGE2B (UniProt Q5JRK9),0.056,0.038,-0.033,-0.085,,-0.021,0.093,0.055,0.055,0.148,,-0.049,-0.024,-0.032,-0.054,0.023,0.044,-0.003,0.238,0.022
MYH6 (UniProt P13533),0.107,,0.08,,0.304,0.029,,-0.049,0.115,0.052,0.793 (active),-0.017,0.045,-0.157,0.01,,,0.047,-0.081,-0.172
MTHFD1 (UniProt V9GZ32),,,,,,,,,,,,0.045,,,,-0.18,,,,0.088
PANK2 (UniProt Q9BZ23),,-0.012,,-0.019,0.011,-0.078,-0.044,-0.008,-0.06,0.14,-0.056,0.001,-0.069,-0.047,,-0.073,-0.126,-0.046,-0.002,0.023
MYO9A isoform 4 (UniProt B2RTY4),0.074,0.008,-0.125,-0.045,0.153,-0.007,-0.05,,,-0.059,-0.057,0.016,0.022,0.068,0.03,-0.031,-0.142,-0.037,0.043,-0.005
NSUN7 (UniProt Q8NE18),-0.037,-0.271,0.019,-0.095,0.198,-0.031,-0.087,-0.026,-0.042,0.068,0.076,-0.025,0.168,-0.137,0.042,,,0.102,-0.009,-0.017
NOCT (UniProt Q9UK39),-0.129,,0.061,,,0.1,,-0.134,0.06,0.007,,0.001,0.068,-0.06,0.014,0.004,0.114,-0.012,-0.066,0.064
ORC1 (UniProt Q13415),,,,,,,,0.216,0.05,,,,,,,,,,,
